Screens (PubChem BioAssay)
Shown are actives, neighbours in structure and some others; about 2.8% of the full set was active somewhere.
Pol eta inh-1 – qHTS for Inhibitors of Polymerase Eta; Potency, µM (titrated, usually from 114 µM), most hits filed as inhibitors; recombinant Pol eta, fluorescent DNA replication assay; AID 588591, 2011; hit rate 1.2% among 390,000
Target sequence (Q9Y253 whole entry, looked up): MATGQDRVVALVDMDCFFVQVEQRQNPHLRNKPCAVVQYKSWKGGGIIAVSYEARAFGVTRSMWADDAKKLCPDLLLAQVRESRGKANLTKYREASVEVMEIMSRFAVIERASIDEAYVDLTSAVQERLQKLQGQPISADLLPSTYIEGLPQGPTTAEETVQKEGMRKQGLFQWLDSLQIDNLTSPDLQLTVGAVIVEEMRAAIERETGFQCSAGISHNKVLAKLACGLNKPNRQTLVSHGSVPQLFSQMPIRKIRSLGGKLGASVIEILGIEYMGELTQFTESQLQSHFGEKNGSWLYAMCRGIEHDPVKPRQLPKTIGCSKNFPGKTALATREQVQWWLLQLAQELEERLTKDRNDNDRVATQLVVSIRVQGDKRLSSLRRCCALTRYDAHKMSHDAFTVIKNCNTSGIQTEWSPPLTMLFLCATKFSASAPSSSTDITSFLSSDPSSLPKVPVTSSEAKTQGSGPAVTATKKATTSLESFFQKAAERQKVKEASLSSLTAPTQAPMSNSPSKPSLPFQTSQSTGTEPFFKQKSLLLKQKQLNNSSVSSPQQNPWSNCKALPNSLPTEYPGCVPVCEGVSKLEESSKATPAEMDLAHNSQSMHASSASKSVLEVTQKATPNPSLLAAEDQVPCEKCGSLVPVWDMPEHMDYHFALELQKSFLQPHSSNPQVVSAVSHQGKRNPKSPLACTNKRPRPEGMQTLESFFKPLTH
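Pol eta (10 nM) was preincubated with compounds for 15 min at room temperature, after which fluorescent replication substrate (50 nM final) was added to start the reaction. Fluorescence was read kinetically at 0 and 10 min.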
PI5P4Ka inh – qHTS for Inhibitors of phosphatidylinositol 5-phosphate 4-kinase (PI5P4K) | Phosphatidylinositol 5-phosphate 4-kinase type-2 alpha (Homo sapiens), P48426 | hit rate 1.2% among 330,000 | PI5P4Kalpha enzyme, ADP-Glo luminescence, 60 min; hits give low values | AID 652105, 2013 | max response, %; active means max response of -50% or lower; inconclusive means between -30% and -50%; inactive means -30% or higher; further: value at the top dose of about 77 µM
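Human PI5P4Kalpha with substrate in 0.038 M HEPES pH 7.4, 0.28 mM EGTA, 0.1% CHAPS, 5% DMSO; reaction started with 5 microM ATP (final), 60 min at room temperature. ADP formed read by ADP-Glo luminescence.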
FEN1 inh – qHTS Assay for the Inhibitors of Human Flap endonuclease 1 (FEN1); AID 588795, 2011; Potency, µM (highest dose often 114 µM), most hits filed as inhibitors; Recombinant FEN1 flap cleavage, fluorescence, 15 min; hit rate 0.35% among 390,000; further: nearly all actives have a fitted effect of over 65% in size
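FEN1 at 10 nM preincubated with compounds 15 min at room temperature, then flap DNA substrate added at 50 nM final. Signal read at 0 and 15 min; concentration-response fitted with four-parameter Hill equation.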
Pol kappa inh-1 – qHTS for Inhibitors of Polymerase Kappa; DNA polymerase kappa (Homo sapiens), Q9UBT6; Potency, µM (titrated, usually from 107 µM), usual class: inhibitors; hit rate 0.53% among 400,000; AID 588579, 2011; purified Pol kappa, fluorescent DNA synthesis assay, 10 min
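First, compounds were pin-transferred onto 10 nM Pol kappa. After 15 min at room temperature, substrate was added to 50 nM final. Fluorescence was then measured kinetically at 0 and 10 min.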
Pol beta inh – qHTS Assay for Inhibitors of DNA Polymerase Beta; Potency, µM (highest dose often 114 µM), hits mostly inhibitors; Pol beta primer extension/strand displacement, fluorescence kinetic; P06746; hit rate 1.3% among 340,000
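10 nM enzyme + cpd, 15 min RT; start with substrate 50 nM final; read 0 min and after 10 min RT. Corrected, normalized data; 4-parameter Hill curve fit.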
POLI inh – qHTS for Inhibitors of Polymerase Iota. Pol iota fluorescent replication assay, 10 min. hit rate 1% among 390,000. Potency, µM (highest dose often 115 µM), usual class: inhibitors. AID 588590, 2011
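Fluorescent replication assay read twice, at 0 min and 10 min after adding 50 nM (final) substrate. Enzyme (10 nM) and compounds were first incubated 15 min at room temperature; enzyme-free buffer wells were negative controls.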
POLI cherry-pick – qHTS for Inhibitors of Polymerase Iota: Confirmatory Assay for Cherry-picked Compounds; shares compounds with Pol kappa inh-1; AID 720496, 2013; hit rate 77% among 1,500; Pol iota primer extension, TAMRA/BHQ fluorescence; Potency, µM, hits mostly inhibitors
Pol kappa inh-2 – qHTS for Inhibitors of Polymerase Kappa: Confirmatory Assay for Cherry-picked Compounds | hit rate 76% among 920 | Potency, µM, most hits filed as inhibitors | shares compounds with Pol eta inh-1 | purified Pol-kappa, fluorescent strand-displacement substrate
Pol eta inh-2 – qHTS for Inhibitors of Polymerase Eta: Confirmatory Assay for Cherry-picked Compounds. Potency, µM, usual class: inhibitors. Pol eta primer extension, TAMRA/BHQ fluorescence, 10 min. hit rate 64% among 2,600. shares compounds with Pol eta inh-1
ADP-Glo counter – qHTS for Inhibitors of PI5P4K: ADP-Glo counter assay; Potency, µM (top dose mostly 76.9 µM), usual class: inhibitors; 1,100 tested, under 10 active; shares compounds with PI5P4Ka inh; ADP-Glo detection counter-screen, luciferase luminescence, no enzyme
Numbers stand for hits; - = inactive; ? = inconclusive; . = not tested or not shown; [ ] = another dose, or the depositor's remark. Unless noted, the call rests on the fitted dose curve; in most records, active means well fitted curve in the direction sought with a large enough effect; inconclusive means small, poorly fitted or top-dose-only effect, or another doubt; inactive means no such curve, though single readings can be large; an effect the other way counts as inactive or inconclusive.

SMILES	Pol eta inh-1	PI5P4Ka inh	FEN1 inh	Pol kappa inh-1	Pol beta inh	POLI inh	Pol eta inh-2	others
Oc1cc2c(cc1O)[C@H]1c3ccc(O)c(O)c3OC[C@@]1(O)C2	14µM	?	35µM	22µM	.	7.9µM	27	POLI cherry-pick=38;Pol kappa inh-2=24
CNC(=O)/C(C#N)=C/c1ccc(-c2ccc(OC)cc2[N+](=O)[O-])o1	-	-	-	-	?	-	.
O=C(/C=C/c1ccc(O)c(O)c1)OC1C(O)CC(OC(=O)/C=C/c2ccc(O)c(O)c2)(C(=O)O)CC1O (stereo unspecified)	?	-	-	?	1.4µM	5µM	.	POLI cherry-pick=24
CC(NC(=O)c1cccc(S(=O)(=O)N(C)C)c1)C1CC2CCC1C2 (stereo unspecified)	-	-	-	-	-	-	.
COc1ccccc1NC(=O)c1cnc(SCC(=O)N2CCOCC2)n(C)c1=O	?	.	-	-	-	-	.	POLI cherry-pick=?
Cc1ccc2c(c1)C(c1ccc(F)cc1)N(C(=O)COc1ccc(Cl)cc1Cl)CC(=O)N2 (stereo unspecified)	-	.	-	-	-	-	.
Cc1ccc(C(=O)OCC(=O)NCc2ccco2)s1	22µM	-	-	79µM	22µM	28µM	67	POLI cherry-pick=42
COc1cccc(N2CC(NC(=O)COc3ccc4ccccc4c3)CC2=O)c1 (stereo unspecified)	-	.	-	-	-	-	.
Cc1ccc(SC2=C(Sc3ccc(C)cc3)C(=O)c3ccccc3C2=O)cc1	18µM	-	-	-	-	6.3µM	85	POLI cherry-pick=?
CC(=O)N1c2ccc(S(=O)(=O)NCCC(=O)Nc3ccc(Br)c(C)c3)cc2CC1C (stereo unspecified)	-	.	-	-	-	-	.
COC(=O)COc1ccc(C2Nc3c(Cl)ccc(C(=O)O)c3C3C=CCC32)cc1 (stereo unspecified)	28.2µM	-57.2	?	?	?	?	47.8
COc1cccc(C(=O)NN2CC(O)=C(c3nc4ccccc4s3)C2=N)c1	-	-	-	-	?	?	.
CC(CC(=O)Nc1ncc([N+](=O)[O-])s1)c1ccccc1 (stereo unspecified)	-	-	-	-	-	-	.
N#Cc1ccccc1OCC(=O)NC(=O)NCc1ccco1	39.8µM	?	-	-	-	?	?
Cn1ccc2c(OCC(=O)NCc3ccccc3Cl)cccc2c1=O	?	.	-	-	-	-	.
Cc1cc(O)c(Sc2ncn[nH]2)cc1NS(=O)(=O)c1ccc(Cl)cc1	-	-	-	-	.	-	.
C=CCOC(=O)c1cc(-c2ccc(/C=C3\C(=O)NC(=O)C(C#N)=C3C)o2)ccc1Cl	3.5µM	-	79µM	28µM	13µM	?	30	POLI cherry-pick=67
CCOc1cc(CNc2ccc(O)cc2)ccc1OCc1ccc(Cl)cc1	-	.	?	?	?	7.9µM	?
O=C(O)c1cccc(S(=O)(=O)Nc2cc(Cl)ccc2Cl)c1	-	-	-	-	-	-	.
O=C(CSc1nnc(CNC(=O)c2ccco2)o1)Nc1ccccc1F	-	-	-	-	-	-	.
Cc1ccc(S(=O)(=O)Nc2csc(C)c2C(=O)O)cc1	18µM	?	-	-	8.9µM	?	48	POLI cherry-pick=67
CCNC(=O)C1CCCN(C(=O)c2ccccc2)CC1 (stereo unspecified)	.	-	.	.	.	.	.
O=C(O)c1ccc2c(c1)C1C=CCC1C(c1cc3c(cc1Br)OCO3)N2 (stereo unspecified)	-	-	-	-	-	?	.
O=C(COC(=O)c1ccccn1)NC1CCCCC1	-	-	-	-	-	-	.
Cc1nnc(NC(=O)CCSCCC(=O)Nc2nnc(C)s2)s1	3.2µM	?	-	79µM	28µM	18µM	27	POLI cherry-pick=42;Pol kappa inh-2=21
SMILES	Pol eta inh-1	PI5P4Ka inh	FEN1 inh	Pol kappa inh-1	Pol beta inh	POLI inh	Pol eta inh-2	others
CCCN(CCC)S(=O)(=O)c1ccc(NC(=O)Cc2cccs2)cc1	?	.	-	-	?	?	75.7
N#Cc1ccsc1NC(=O)COC(=O)C1=NNC(=O)CC1	20µM	-82.3	?	?	.	14.1µM	75.7
Cc1ccc(-c2nc3c(c(=O)[nH]c(=O)n3Cc3ccccc3)n2C)o1	11.2µM	-67.8	-	?	10µM	11.2µM	75.7	POLI cherry-pick=?;ADP-Glo counter=-
CC(=O)Nc1ccc(S(=O)(=O)NC2(C(F)(F)F)NC(=O)N(CCc3ccc(F)cc3)C2=O)cc1 (stereo unspecified)	-	.	-	-	-	-	.
COC(=O)CCC(=O)OC1(C)C(=O)C=C2C=C(C3CC3)N(Cc3ccco3)C=C2C1=O (stereo unspecified)	-	-	-	-	-	-	.
C=CC1=C(C(=O)O)N2C(=O)[C@@H](NC(=O)/C(=N\O)c3csc(N)n3)[C@H]2SC1 (stereo in doubt)	?	?	-	?	.	?	?
COc1cccc(NS(=O)(=O)c2ccc3[nH]cc(C(=O)N(C)C4CCCCC4)c(=O)c3c2)c1	56µM	.	-	-	-	?	?	Pol kappa inh-2=?
Cc1cc(=O)[nH]c(N2CCCNCC2)n1	-	-	-	-	-	-	.
Cc1ccc(S(=O)(=O)OCC(=O)Nc2ccc(C(=O)O)c(O)c2)cc1	3.2µM	-	28µM	25µM	.	20µM	19	POLI cherry-pick=19;Pol kappa inh-2=3.4
COc1ccc(CNC(=O)COC(=O)c2ccc(S(=O)(=O)NCc3ccco3)cc2)cc1	32µM	-	-	?	.	50µM	67	POLI cherry-pick=?
COc1ccc2nc(C)cc(SCC(=O)N/N=C/c3ccc(O)c(O)c3)c2c1	4.5µM	-	?	28µM	2.2µM	16µM	24	POLI cherry-pick=?
CCCCCCCCC(=O)c1c(OC)oc(C=O)cc1=O	22µM	-84	.	.	.	.	?	Pol kappa inh-2=?
O=Cc1ccc(-c2cccc(C(=O)O)c2)o1	10µM	-	-	?	?	?	48
O=C(Nc1cccc2nsnc12)c1ccc(-c2cccc(Cl)c2)o1	?	-	-	-	?	?	.
O=C(CSc1nnc(-c2ccncc2)o1)N1CCc2ccccc2C1	-	-	-	-	-	-	.
Oc1ccc(-c2cn3c(n2)SCC3)cc1O	2.8µM	-	?	7.1µM	1.3µM	2.5µM	3.4	POLI cherry-pick=9.5
CCc1ccc(NS(=O)(=O)c2ccc3[nH]cc(C(=O)N4CCCCCC4)c(=O)c3c2)cc1	-	.	-	-	?	?	.
